SMILES strings stand for the structures.

Format in all cases: functional
Assay [1] has as its system Plasmodium falciparum. The experiment in a line: GSK_TCMDC: Inhibition of Plasmodium falciparum 3D7 in whole red blood cells, using parasite LDH activity as an index of growth. Test compounds present at 2uM.
The subject of assay [2] is Plasmodium falciparum. The experiment in a line: GSK_TCMDC: Inhibition of Plasmodium falciparum Dd2 in whole red blood cells, using parasite LDH activity as an index of growth. Test compounds present at 2uM.
Assay [3] relates to HepG2. Kind of assay: GSK_TCMDC: Percent inhibition of human HepG2 cell line. Test compounds present at 10uM.

Take `CCc1ccc(N2C(=O)C3C(Cc4ccc(OC(C)(C)C)cc4)NC4(C(=O)N(Cc5ccccc5)c5ccc(F)cc54)C3C2=O)cc1` (stereo unspecified): the Inhibition (commonly how much of the control response was suppressed) stood at 96% in assay [1], 49% in assay [2] and 9% in assay [3].

For the molecule `COc1ccc2nc3cc(Cl)ccc3c(NCCN3CCN(C)CC3)c2c1.Cl`, the results for the Inhibition in assay [1], in assay [2] and in assay [3] were 100%, 99% and 29%, respectively.

Take `CCOC(=O)c1ccc(NC(=O)NCCCC2CCCN(CCCCCNC(=O)/C=C/c3ccc(Cl)c(Cl)c3)C2)cc1` (stereo unspecified): the Inhibition in assay [1] turned out to be 96%; in assay [2] it was 30%; in assay [3] it was 14%.

With `N=C(N)c1ccc(C=Cc2ccc(C(=N)N)cc2O)cc1.O=S(=O)(O)CCO`, the Inhibition in assay [1] amounted to 92%; in assay [2], 80%; in assay [3], 10%.

In the case of `CC(C)C[C@H](Nc1ccnc(NCC2CCCCC2)n1)C(=O)Nc1ccccc1.O=C(O)C(F)(F)F`, the Inhibition in assay [1] was 87%; in assay [2] it was 42%; in assay [3] it was 6%.

On to `CN(C)c1ccc(-c2ccc(C(=O)NC3CCN(Cc4cccc(C(F)(F)F)c4)CC3)s2)cc1.O=C(O)C(F)(F)F`, for which the Inhibition in assay [1] is 96%; in assay [2], 77%; in assay [3] it was 35%.

Regarding `FC(F)(F)c1cccc(N=C(S)NN=Cc2ccccn2)c1`, the results for the Inhibition in assay [1], in assay [2] and in assay [3] were 100%, 99% and 29%, respectively.

For the molecule `CCOC(=O)c1cn(CC)c2cc(OCc3ccccc3)ccc2c1=O`, the Inhibition in assay [1] came out at 97%; in assay [2] it was 96%; in assay [3], 2%.

As for `COc1ccc(-c2ccc(NC(=O)c3ccc(Cl)cc3)cc2)cc1CN1CCCN(C)CC1.O=C(O)C(F)(F)F`, the values for the Inhibition in assay [1], in assay [2] and in assay [3] were 93%, 61% and 27%, respectively.

For `NS(=O)(=O)NCCCN1CCN(c2ccccc2)CC1`, the Inhibition worked out at 90% in assay [1], 73% in assay [2] and 2% in assay [3].

As to `O=C(/C=C/c1cc([N+](=O)[O-])ccc1Cl)N1CCC(CCN2CCC(c3c[nH]c4ccccc34)CC2)CC1`, the Inhibition in assay [1] was found to be 92%; in assay [2], 26%; in assay [3], 25%.

Consider `COc1cccc2cc(C(=O)N[C@@H](CC(C)C)C(=O)N[C@H](/C=N/NC(=O)c3ccccc3)Cc3c[nH]cn3)oc12`, for which the Inhibition in assay [1] is recorded as 99%; in assay [2], 90%; in assay [3] it was 3%.

Regarding `CC(C)CNCc1ccc(-c2ccc(CN(CCCN3CCN(C)CC3)C(=O)CCC3CCCC3)cc2)cc1.O=C(O)C(F)(F)F`, the Inhibition is given as 96% in assay [1], 87% in assay [2] and 50% in assay [3].

Turning to `CCC[C@@H](/C=N/N(C)C(=O)OC(C)(C)C)NC(=O)[C@H](CC(C)C)NC(=O)c1cc2cccc(OC)c2o1`, the Inhibition in assay [1] turned out to be 88%; in assay [2] it was 61%; in assay [3] it was 5%.

With `O=C(Cc1ccccc1)NC(CCN1CCC(NC(=O)c2ccc(Cl)cc2)CC1)c1ccc(Cl)c(Cl)c1` (stereo unspecified), the Inhibition stood at 85% in assay [1], 23% in assay [2] and 17% in assay [3].

In the case of `CC(Sc1nc2sccc2c(=O)n1C)C(=O)Nc1ccc2c(c1)OCO2` (stereo unspecified), the Inhibition in assay [1] is 100%; in assay [2], 100%; in assay [3], 5%.

Consider `Nc1nc(N)c2c(ccc3c2ccn3Cc2cccc3ccccc23)n1`, for which the Inhibition in assay [1] is 99%; in assay [2], 95%; in assay [3], 65%.

As for `CCCCNC(=O)C(C)NC(=O)c1ccc(O)c(-c2ccc(Cl)c(Cl)c2)c1` (stereo unspecified), the Inhibition in assay [1] is given as 98%; in assay [2], 8%; in assay [3], 0%.

`Cc1ccc2nc(-c3ccc(C(=O)NC4CCN(Cc5ccccc5)CC4)cc3)[nH]c2c1C`: the Inhibition is reported as 100% in assay [1], 46% in assay [2] and 22% in assay [3].

Regarding `Clc1ccc2c(NN=Cc3ccccc3)ccnc2c1`, the figures for the Inhibition in assay [1], in assay [2] and in assay [3] were 100%, 94% and 0%, respectively.

With `O=C(Nc1ccc2[nH]c(-c3ccccc3)nc2c1)c1cc(-c2ccc3c(c2)OCCO3)n[nH]1.O=C(O)C(F)(F)F`, the Inhibition in assay [1] is listed as 100%; in assay [2] it was 75%; in assay [3], 58%.

Turning to `Cc1cc(N[C@@H](Cc2ccccc2)C(=O)NCc2cccs2)nc(NCCOc2ccccc2)n1.O=C(O)C(F)(F)F`, the Inhibition in assay [1] is reported as 93%; in assay [2], 31%; in assay [3], 2%.

Turning to `O=S(=O)(c1csc2ccccc12)N(CCC(O)(C(F)(F)F)C(F)(F)F)Cc1cccc(O)c1`, the figures for the Inhibition in assay [1], in assay [2] and in assay [3] were 100%, 100% and 0%, respectively.

Regarding `Oc1ccc2nc(Nc3ccccc3)nc(NCCc3ccccc3)c2c1`, the Inhibition in assay [1] worked out at 100%; in assay [2] it was 100%; in assay [3], 20%.

`CCNc1cc(C(=O)NC(Cc2ccccc2)C(O)CNC(C)(C)CCCC(C)C)c(F)c(N2CCCS2(=O)=O)c1.O=CO` (stereo unspecified): the Inhibition in assay [1] is on record as 98%; in assay [2] it was 97%; in assay [3] it was 0%.

`CC(C)c1cn2c3c(cc(C(=O)N[C@@H](Cc4ccccc4)[C@H](O)CNC4CCCCC4)cc13)N(C)S(=O)(=O)CC2.O=CO`: the Inhibition in assay [1] was found to be 98%; in assay [2], 99%; in assay [3], 9%.

As for `Oc1cc(Nc2ccnc3cc(-c4cccc(CN5CCCCC5)c4)ccc23)c(F)cc1Cl`, the Inhibition in assay [1] was 100%; in assay [2] it was 100%; in assay [3], 21%.

The record behind these values is ChEMBL document CHEMBL1157539, “Thousands of chemical starting points for antimalarial lead identification” (Nature, 2010).
